Experimental data: PubChem BioAssay (EPA / NIEHS)
Active and inactive are the calls of the source. Rule for the calls: active = hit-call score of the fitted dose curve at least 0.9, where 1 is the maximum; inactive = score below 0.9.

Assays:
[1] = read-out: Tissue plasminogen activator (tPA), PLAT (gene 5327); assay: BSK_BE3C_tPA: BioMAP Diversity Plus: BE3C Assay for Tissue plasminogen activator (tPA) Biomarker Activity (AID 2283041); conditions: primary human bronchial epithelial cells; actives raise or lower the signal;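 for outcome: tPA level quantified by ELISA one day after compound addition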
In short: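 Gain- or loss-of-signal in tPA, measured by ELISA, derived by bidirectional fitting against DMSO. Cells: human primary bronchial epithelial; read at 24 h after chemical dosing.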

[2] = read-out: Interleukin-8 (IL8), CXCL8 (gene 3576); assay: BSK_CASM3C_IL8: BioMAP Diversity Plus: CASM3C Assay for Interleukin-8 (IL8) Biomarker Activity (AID 2283042); conditions: primary human coronary artery smooth muscle cells; actives raise or lower the signal;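 note: IL-8 protein level quantified by ELISA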
[3] = read-out: Human Leukocyte Antigen - DR isotype (HLADR), HLA-DRA (gene 3122); assay: BSK_CASM3C_HLADR: BioMAP Diversity Plus: CASM3C Assay for Human Leukocyte Antigen - DR isotype (HLADR) Biomarker Activity (AID 2283043); conditions: primary human coronary artery smooth muscle cells; actives raise or lower the signal;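 note: cell-surface HLA-DR protein level quantified by ELISA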
[4] = read-out: Macrophage colony-stimulating factor (MCSF), CSF1 (gene 1435); assay: BSK_CASM3C_MCSF: BioMAP Diversity Plus: CASM3C Assay for Macrophage colony-stimulating factor (MCSF) Biomarker Activity (AID 2283044); conditions: primary human coronary artery smooth muscle cells; actives raise or lower the signal;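 note: M-CSF protein amount quantified by ELISA after 24 h exposure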
[5] = read-out: Low-density lipoprotein receptor (LDLR), LDLR (gene 3949); assay: BSK_CASM3C_LDLR: BioMAP Diversity Plus: CASM3C Assay for Low-density lipoprotein receptor (LDLR) Biomarker Activity (AID 2283045); conditions: primary human coronary artery smooth muscle cells; actives raise or lower the signal;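 note: LDLR protein level on the cell surface quantified by ELISA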
[6] = read-out: Monocyte Chemoattractant Protein-1 (MCP1), CCL2 (gene 6347); assay: BSK_CASM3C_MCP1: BioMAP Diversity Plus: CASM3C Assay for Monocyte Chemoattractant Protein-1 (MCP1) Biomarker Activity (AID 2283046); conditions: primary human coronary artery smooth muscle cells; actives raise or lower the signal;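 note: MCP-1 level quantified by ELISA 24 h after dosing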
[7] = BSK_CASM3C_Proliferation: Cell Proliferation Assessment in the BioMAP Diversity Plus: CASM3C Assay (AID 2283047); conditions: primary human coronary artery smooth muscle cells;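 note: sulforhodamine B total protein stain as relative cell number at 560 nm; sub-confluent cells exposed 48 h before staining; fitted both ways against DMSO so gain or loss of cell number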
[8] = read-out: Monokine induced gamma interferon (MIG), CXCL9 (gene 4283); assay: BSK_CASM3C_MIG: BioMAP Diversity Plus: CASM3C Assay for Monokine induced gamma interferon (MIG) Biomarker Activity (AID 2283048); conditions: primary human coronary artery smooth muscle cells; actives raise or lower the signal;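 note: MIG protein level measured by ELISA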
[9] = read-out: serum amyloid A (SAA), SAA1 (gene 6288); assay: BSK_CASM3C_SAA: BioMAP Diversity Plus: CASM3C Assay for serum amyloid A (SAA) Biomarker Activity (AID 2283049); conditions: primary human coronary artery smooth muscle cells; actives raise or lower the signal;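 note: SAA protein level quantified by ELISA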
[10] = BSK_CASM3C_SRB: Viability Assessment in the BioMAP Diversity Plus: CASM3C Assay (AID 2283050); conditions: primary human coronary artery smooth muscle cells;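 note: total protein by SRB staining as cytotoxicity measure in parallel cultures; cells exposed to compound for 24 h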

Row | Structure (SMILES) | outcome [1] | outcome [2] | outcome [3] | outcome [4] | outcome [5] | outcome [6] | outcome [7] | outcome [8] | outcome [9] | outcome [10] | AC50 [1] | AC50 [2] | AC50 [4] | AC50 [6] | AC50 [7] | AC50 [8] | AC50 [9] | AC50 [10]
1 | CCNP(=S)(OC)O/C(C)=C/C(=O)OC(C)C (stereo not given) | inactive | inactive | inactive | inactive | inactive | inactive | inactive | inactive | inactive | inactive |  |  |  |  |  |  |  | 
2 | OC(c1ccc(Cl)cc1)(c1ccc(Cl)cc1)C(Cl)(Cl)Cl |  |  | inactive |  | inactive |  |  |  |  |  | 13.1 µM (active) | 33.4 µM (active) | 36.2 µM (active) | 35.2 µM (active) | 30.4 µM (active) | 31.3 µM (active) | 32.2 µM (active) | 35.2 µM (active)
3 | Cc1c(COC(=O)[C@@H]2[C@H](/C=C(\Cl)C(F)(F)F)C2(C)C)cccc1-c1ccccc1 | inactive | inactive | inactive | inactive | inactive | inactive | inactive | inactive | inactive | inactive |  |  |  |  |  |  |  | 
4 | CN/C(=N\[N+](=O)[O-])NCc1cnc(Cl)s1 | inactive | inactive | inactive | inactive | inactive | inactive | inactive | inactive | inactive | inactive |  |  |  |  |  |  |  | 
5 | CCOC(=O)C(C)OC(=O)c1cc(Oc2ccc(C(F)(F)F)cc2Cl)ccc1[N+](=O)[O-] (stereo not given) | inactive | inactive | inactive |  | inactive |  | inactive | inactive | inactive | inactive |  |  | 0.989 µM (active) | 8.51 µM (active) |  |  |  | 
6 | CSC(=O)c1c(C(F)F)nc(C(F)(F)F)c(C(=O)SC)c1CC(C)C | inactive | inactive | inactive | inactive | inactive | inactive | inactive | inactive | inactive | inactive |  |  |  |  |  |  |  | 
7 | CCOP(=S)(OCC)Oc1nc(Cl)n(C(C)C)n1 | inactive | inactive | inactive | inactive | inactive | inactive | inactive | inactive | inactive | inactive |  |  |  |  |  |  |  | 
8 | CCOc1cc(C(C)(C)C)ccc1C1COC(c2c(F)cccc2F)=N1 (stereo not given) |  | inactive | inactive | inactive | inactive |  |  | inactive | inactive |  | 22.1 µM (active) |  |  | 32.5 µM (active) | 33 µM (active) |  |  | 25 µM (active)
9 | Nc1cnn(-c2ccccc2)c(=O)c1Cl | inactive | inactive | inactive | inactive | inactive | inactive | inactive | inactive | inactive | inactive |  |  |  |  |  |  |  | 
10 | Nc1c(Cl)c(Cl)nc(C(=O)O)c1Cl | inactive | inactive | inactive | inactive | inactive | inactive | inactive | inactive | inactive | inactive |  |  |  |  |  |  |  | 
11 | CCCCC(O)(Cn1cncn1)c1ccc(Cl)cc1Cl (stereo not given) | inactive | inactive | inactive | inactive | inactive | inactive | inactive | inactive | inactive | inactive |  |  |  |  |  |  |  | 
12 | CC1(C)C(C=C(Cl)Cl)C1C(=O)OC(C#N)c1cccc(Oc2ccccc2)c1 (stereo not given) | inactive | inactive | inactive | inactive | inactive | inactive | inactive | inactive | inactive | inactive |  |  |  |  |  |  |  | 
13 | CCCCC(C#N)(Cn1cncn1)c1ccc(Cl)cc1 (stereo not given) | inactive | inactive | inactive | inactive | inactive | inactive | inactive | inactive | inactive | inactive |  |  |  |  |  |  |  | 
14 | CCC(C)n1c(=O)[nH]c(C)c(Br)c1=O (stereo not given) | inactive | inactive | inactive | inactive | inactive | inactive | inactive | inactive | inactive | inactive |  |  |  |  |  |  |  | 
15 | COCC(C)N(C(=O)CCl)c1c(C)csc1C (stereo not given) | inactive | inactive | inactive | inactive | inactive | inactive | inactive | inactive | inactive | inactive |  |  |  |  |  |  |  | 
16 | Cc1cc(C)nc(Nc2ccccc2)n1 | inactive | inactive | inactive | inactive | inactive | inactive | inactive | inactive | inactive | inactive |  |  |  |  |  |  |  | 
17 | COCc1cnc(C2=NC(C)(C(C)C)C(=O)N2)c(C(=O)O)c1 (stereo not given) | inactive | inactive | inactive | inactive | inactive | inactive | inactive | inactive | inactive | inactive |  |  |  |  |  |  |  | 
18 | CN=C=S | inactive | inactive | inactive | inactive | inactive | inactive | inactive | inactive | inactive | inactive |  |  |  |  |  |  |  | 
19 | CCSC(=O)N1CCCCCC1 | inactive | inactive | inactive | inactive | inactive | inactive | inactive | inactive | inactive | inactive |  |  |  |  |  |  |  | 
20 | CCN(CC)C(=O)C(C)Oc1cccc2ccccc12 (stereo not given) | inactive | inactive | inactive | inactive | inactive | inactive |  | inactive | inactive | inactive |  |  |  |  | 0.531 µM (active) |  |  | 
21 | CS(=O)(=O)c1cc(C(F)(F)F)ccc1C(=O)c1cnoc1C1CC1 | inactive | inactive | inactive | inactive | inactive | inactive | inactive | inactive | inactive | inactive |  |  |  |  |  |  |  | 
